Where “and” joins values, the source holds several entries; their conditions need not be identical. Equal values may be shown once. Inconclusive results are not listed. Entries that show only a call come without a potency. Where a structure was tested more than once in an assay, its records may differ in their call. Calls of active or inactive are those of the source. Unless noted, calls come from the whole dose curve.
Assays:
[1] = Nuclear factor erythroid 2-related factor 2/antioxidant responsive element (Nrf2/ARE) small molecule agonists: qHTS cell viability counter screen in human keratinocytes (AID 1919968; active = well fitted curve in the direction sought with a large enough effect in the repeat runs; an effect the other way counts as inactive or inconclusive; note: nearly all actives have a fitted effect of over 55% in size; note: potency is the fitted concentration of half-maximal effect); conditions: KeratinoSens HaCaT ARE cells viability, CellTiter-Fluor, 24 h; series mostly up to 92.4 µM
Summary of the method: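 Fluorescence read-out from CellTiter-Fluor after 1 h at 37 C. Wells held HaCaT-derived ARE-luciferase reporter cells (1,500/well) treated 23 h with DMSO-dissolved compounds. Run in the same wells as the luciferase agonist read.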

[2] = Nuclear factor erythroid 2-related factor 2/antioxidant responsive element (Nrf2/ARE) small molecule agonists: luciferase reporter gene qHTS assay in human keratinocytes (AID 1919969); conditions: KeratinoSens HaCaT ARE-luciferase, luminescence, 24 h; series mostly up to 92.4 µM; note: nearly all actives have a fitted effect of over 35% in size; note: potency is the fitted concentration of half-maximal effect
[3] = target: Gonadotropin-releasing hormone receptor (Homo sapiens) (UniProt P30968); assay: Human gonadotropin-releasing hormone receptor (GnRHR) small molecule agonists, calcium flux assay in GnRHR-HEK293 cells (AID 1920063); conditions: calcium flux fluorescence, agonist mode; series mostly up to 57.6 µM; note: nearly all actives have a fitted effect of over 35% in size; note: potency is the fitted concentration of half-maximal effect
Sequence of Gonadotropin-releasing hormone receptor (Homo sapiens) (P30968 whole entry, looked up): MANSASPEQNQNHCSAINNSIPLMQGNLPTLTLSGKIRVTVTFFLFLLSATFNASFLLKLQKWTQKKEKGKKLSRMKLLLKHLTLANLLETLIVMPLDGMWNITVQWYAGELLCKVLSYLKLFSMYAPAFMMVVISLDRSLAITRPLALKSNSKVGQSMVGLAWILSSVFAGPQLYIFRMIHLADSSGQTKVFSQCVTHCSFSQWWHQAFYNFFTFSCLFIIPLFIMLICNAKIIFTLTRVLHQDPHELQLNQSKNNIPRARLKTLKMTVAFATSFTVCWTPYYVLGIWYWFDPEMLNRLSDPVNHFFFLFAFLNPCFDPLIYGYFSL
Summary of the method: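 Calcium-dye fluorescence, Ex/Em=480/540, recorded every 1 sec over 3 min after compound addition to GnRHR-HEK293 cells. Cells had been seeded 18 hours earlier and dye-loaded for 1 hour at 37 C. Fifteen concentrations, triplicates.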

[4] = target: KiSS-1 receptor (Homo sapiens) (UniProt Q969F8); assay: Human kisspeptin (KISS1R) small molecule agonists, calcium flux assay in KISS1R-HEK293 cells (AID 1920064; active = well fitted curve in the direction sought with a large enough effect in the repeat runs; an effect the other way counts as inactive or inconclusive; note: potency is the fitted concentration of half-maximal effect); conditions: KISS1R-HEK293, calcium flux fluorescence, agonist; series mostly up to 76.8 µM
Sequence of KiSS-1 receptor (Homo sapiens) (Q969F8 whole entry, looked up): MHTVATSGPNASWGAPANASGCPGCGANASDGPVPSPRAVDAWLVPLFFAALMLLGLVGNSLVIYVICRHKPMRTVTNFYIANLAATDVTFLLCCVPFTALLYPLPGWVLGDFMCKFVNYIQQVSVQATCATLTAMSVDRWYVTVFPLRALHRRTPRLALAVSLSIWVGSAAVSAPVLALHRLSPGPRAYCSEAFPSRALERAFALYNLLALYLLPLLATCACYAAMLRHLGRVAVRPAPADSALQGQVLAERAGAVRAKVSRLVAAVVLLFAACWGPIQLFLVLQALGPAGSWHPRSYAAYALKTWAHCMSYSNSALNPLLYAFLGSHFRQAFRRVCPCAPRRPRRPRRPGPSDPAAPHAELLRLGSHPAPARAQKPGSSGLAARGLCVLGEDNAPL
Summary of the method: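 Calcium flux read-out: kinetic fluorescence at Ex/Em=480/540, 1 s intervals over 3 min, after pin-tool compound addition to dye-loaded KISS1R-HEK293 cells. Fifteen concentrations, triplicates.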

[5] = G protein-coupled receptor (GPCR) small molecule agonists, calcium flux assay: HEK293 wild type cell line counter screen (AID 1920065); conditions: HEK293 WT calcium flux, fluorescence, agonist mode; series mostly up to 57.6 µM; note: potency is the fitted concentration of half-maximal effect
Summary of the method: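 Agonist mode; 18 h seeding at 37 C, 1 h dye load at 37 C; compounds pinned from DMSO, ATP as positive control; kinetic fluorescence 480/540 nm, 3 min, 1 s reads; 15 concentrations, triplicate.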

[6] = p53 small molecule agonists, cell-based qHTS assay with human liver microsomes: qHTS cell viability counter screen (AID 1963579); conditions: p53RE-bla HCT-116 viability, ATP luminescence, 16 h, HLM; series mostly up to 66 µM; note: nearly all actives have a fitted effect of over 45% in size; note: potency is the fitted concentration of half-maximal effect
Summary of the method: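 Seed p53RE-bla cells at 4,000 per well; incubate 5 h at 37 C; add compound, human liver microsomes and NADPH; incubate 16 h at 37 C; add CellTiter-Glo; after 30 min at room temperature, read luminescence.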

[7] = p53 small molecule agonists, cell-based qHTS assay with rat liver microsomes: qHTS cell viability counter screen (AID 1963580); conditions: p53RE-bla HCT-116 + rat microsomes, ATP viability, 16 h; series mostly up to 66 µM; note: nearly all actives have a fitted effect of over 45% in size; note: potency is the fitted concentration of half-maximal effect
Summary of the method: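 Luminescent ATP readout (CellTiter-Glo, 30 min at room temperature) reports viability of p53RE-bla HCT-116 cells after 16 h at 37 C with test compounds under metabolic activation by rat liver microsomes and NADPH at 0.5 mg/mL final each.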

[8] = p53 small molecule agonists, cell-based qHTS assay: qHTS cell viability counter screen (AID 1963581); conditions: p53RE-bla HCT-116 viability, ATP luminescence, 16 h; series mostly up to 66 µM; note: nearly all actives have a fitted effect of over 45% in size
Summary of the method: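 Cytotoxicity read-out: ATP-based luminescence (CellTiter-Glo, 30 min RT) measured in the same wells as the p53 reporter assay, HCT-116 p53RE-bla cells, 16 h compound exposure at 37 C.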

[9] = target: 5-hydroxytryptamine receptor 2A (Homo sapiens) (UniProt P28223); assay: 5-hydroxytryptamine receptor 2A (HTR2A) small molecule antagonists, cell-based qHTS assay (AID 1963586); conditions: HTR2A-CHO cells, DOI-induced calcium flux, fluorescence; series mostly up to 61.5 µM; note: nearly all actives have a fitted effect of over 45% in size; note: potency is the fitted concentration of half-maximal effect
Sequence of 5-hydroxytryptamine receptor 2A (Homo sapiens) (P28223 whole entry, looked up): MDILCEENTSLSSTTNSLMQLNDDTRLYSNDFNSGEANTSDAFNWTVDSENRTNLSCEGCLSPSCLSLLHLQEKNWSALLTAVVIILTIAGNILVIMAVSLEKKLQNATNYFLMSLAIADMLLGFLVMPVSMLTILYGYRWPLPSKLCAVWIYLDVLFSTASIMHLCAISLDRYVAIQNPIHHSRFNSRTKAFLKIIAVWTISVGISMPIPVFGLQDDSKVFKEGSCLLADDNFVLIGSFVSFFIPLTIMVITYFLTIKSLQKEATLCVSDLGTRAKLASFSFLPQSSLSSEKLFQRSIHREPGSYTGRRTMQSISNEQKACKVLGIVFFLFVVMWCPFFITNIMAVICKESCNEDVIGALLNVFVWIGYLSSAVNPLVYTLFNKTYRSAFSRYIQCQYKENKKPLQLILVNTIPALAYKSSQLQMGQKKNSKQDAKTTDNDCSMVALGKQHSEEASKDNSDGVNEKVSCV
Summary of the method: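 CHO cells stably expressing human HTR2A were plated for 18 h at 37 C, then loaded with calcium dye for 1 h. Compounds were preincubated 5 min at room temperature before DOI (4 nM solution) was added. Kinetic fluorescence was read for 3 min.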

[10] = target: 5-hydroxytryptamine receptor 2A (Homo sapiens) (UniProt P28223); assay: 5-hydroxytryptamine receptor 2A (HTR2A) small molecule agonists, cell-based qHTS assay (AID 1963587); conditions: HTR2A-CHO cells, calcium flux fluorescence, agonist mode; series mostly up to 76.8 µM; note: nearly all actives have a fitted effect of over 30% in size
Summary of the method: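 HTR2A-CHO cells, plated 18 h at 37 C/5% CO2, dye-loaded 1 h at 37 C; compounds in DMSO added by pin tool (agonist mode). Intracellular calcium flux read as kinetic fluorescence on FDSS over 2 min at 1 s intervals.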

[11] = target: Muscarinic acetylcholine receptor M1 (Homo sapiens) (UniProt P11229); assay: Cholinergic receptor muscarinic 1 (CHRM1) small molecule antagonists, cell-based qHTS assay (AID 1963588); conditions: CHRM1-CHO antagonist mode, calcium flux fluorescence; series mostly up to 61.5 µM; note: nearly all actives have a fitted effect of over 40% in size
Sequence of Muscarinic acetylcholine receptor M1 (Homo sapiens) (P11229 whole entry, looked up): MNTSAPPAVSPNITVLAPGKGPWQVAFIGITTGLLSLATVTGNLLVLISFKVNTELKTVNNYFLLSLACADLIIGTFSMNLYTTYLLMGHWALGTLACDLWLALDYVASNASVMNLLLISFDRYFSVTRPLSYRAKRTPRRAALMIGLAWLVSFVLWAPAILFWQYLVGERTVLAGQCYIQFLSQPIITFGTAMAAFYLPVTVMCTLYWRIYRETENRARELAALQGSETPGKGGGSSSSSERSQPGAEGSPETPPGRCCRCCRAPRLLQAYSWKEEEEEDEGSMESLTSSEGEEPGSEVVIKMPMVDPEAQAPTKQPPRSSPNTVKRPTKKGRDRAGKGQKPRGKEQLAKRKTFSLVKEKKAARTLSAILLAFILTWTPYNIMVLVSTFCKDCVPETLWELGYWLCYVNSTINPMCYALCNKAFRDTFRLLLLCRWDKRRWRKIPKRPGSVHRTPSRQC
Summary of the method: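 Compounds were tested at 15 concentrations in three independent runs. Dye-loaded CHRM1-CHO cells were exposed 5 min at room temperature before stimulation by acetylcholine added at 50nM. Intracellular calcium was read kinetically on FDSS for 3 min.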

[12] = target: Muscarinic acetylcholine receptor M1 (Homo sapiens) (UniProt P11229); assay: Cholinergic receptor muscarinic 1 (CHRM1) small molecule agonists, cell-based qHTS assay (AID 1963589); conditions: CHRM1-CHO cells, agonist mode, calcium flux fluorescence; series mostly up to 76.8 µM; note: nearly all actives have a fitted effect of over 35% in size
Summary of the method: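 Calcium flux read-out: kinetic fluorescence at 1 sec intervals after pin-tool compound addition to dye-loaded CHRM1-CHO cells (human M1). Agonist mode; 15 concentrations tested in triplicate independent runs.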

[13] = cAMP Responsive Elements (CRE) small molecule agonists, cell-based qHTS assay (AID 1963590); conditions: CRE-bla HEK293T, beta-lactamase FRET ratio, 3 h; series mostly up to 92.4 µM
Summary of the method: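 Beta-lactamase reporter readout: LiveBLAzer B/G FRET substrate, 2 h at room temperature, added after 3 h compound treatment of CRE-bla HEK 293T cells at 37 C/5% CO2.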

[14] = cAMP Responsive Elements (CRE) small molecule antagonists, cell-based qHTS assay (AID 1963591; active = well fitted inhibition curve with a large enough effect in the signal ratio in the repeat runs, not every such curve was filed as active; the % refers to the signal ratio); conditions: CRE-bla HEK293T, beta-lactamase FRET ratio; series mostly up to 92.4 µM
Summary of the method: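 HEK293T CRE-bla; 18 h preincubation; compound pin-transfer; NKH477 0.25 uM final, 3 h, 37 C; LiveBLAzer FRET substrate 2 h RT.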

[15] = target: Beta-2 adrenergic receptor (Homo sapiens) (UniProt P07550); assay: Adrenergic beta2 receptor (ADRB2) small molecule antagonists, cell-based qHTS assay (AID 1963592); conditions: CHO-ADRB2 cells, isoproterenol-stimulated cAMP HTRF ratio, 0.5 h; series mostly up to 92.4 µM; note: nearly all actives have a fitted effect of over 50% in size
Sequence of Beta-2 adrenergic receptor (Homo sapiens) (P07550 whole entry, looked up): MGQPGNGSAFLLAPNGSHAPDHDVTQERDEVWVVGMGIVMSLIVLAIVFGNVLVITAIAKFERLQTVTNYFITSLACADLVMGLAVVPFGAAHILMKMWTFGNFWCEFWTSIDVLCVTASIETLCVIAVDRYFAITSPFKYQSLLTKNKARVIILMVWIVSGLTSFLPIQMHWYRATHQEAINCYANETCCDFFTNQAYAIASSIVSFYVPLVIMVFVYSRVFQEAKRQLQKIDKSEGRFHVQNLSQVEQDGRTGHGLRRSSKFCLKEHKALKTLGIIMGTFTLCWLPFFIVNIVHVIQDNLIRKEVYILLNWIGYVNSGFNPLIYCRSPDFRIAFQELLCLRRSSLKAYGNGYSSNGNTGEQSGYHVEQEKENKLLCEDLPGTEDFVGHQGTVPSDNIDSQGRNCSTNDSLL
Summary of the method: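 Assay format: CHO-ADRB2 cells, 18-20hr seeding at 37C/5% CO2, then compound plus 1nM isoproterenol agonist mix for 0.5hr RT. Homogeneous time-resolved fluorescence cAMP detection after 1hr, expressed as 665/615 nm ratio.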

[16] = target: D(2) dopamine receptor (Homo sapiens) (UniProt P14416); assay: Dopamine D2 receptor (DRD2) small molecule agonists, cell-based qHTS assay (AID 1963594); conditions: HEK293-DRD2 cAMP HTRF, agonist mode, 30 min; series mostly up to 92.4 µM; note: nearly all actives have a fitted effect of over 35% in size
Sequence of D(2) dopamine receptor (Homo sapiens) (P14416 whole entry, looked up): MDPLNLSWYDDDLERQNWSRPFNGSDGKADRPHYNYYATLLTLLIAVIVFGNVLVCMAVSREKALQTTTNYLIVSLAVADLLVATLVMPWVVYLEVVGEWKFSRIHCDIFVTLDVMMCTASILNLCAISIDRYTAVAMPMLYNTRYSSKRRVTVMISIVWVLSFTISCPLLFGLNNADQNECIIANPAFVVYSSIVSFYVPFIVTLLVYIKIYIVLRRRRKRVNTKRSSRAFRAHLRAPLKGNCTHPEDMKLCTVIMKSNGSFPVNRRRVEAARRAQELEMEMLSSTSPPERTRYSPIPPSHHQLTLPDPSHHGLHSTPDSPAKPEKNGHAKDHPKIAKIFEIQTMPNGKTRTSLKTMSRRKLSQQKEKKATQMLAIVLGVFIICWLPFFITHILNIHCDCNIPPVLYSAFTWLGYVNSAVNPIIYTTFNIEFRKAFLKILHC
Summary of the method: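 HEK293 cells stably expressing DRD2 were cultured 24 h at 37 C, then given Ro20-1724 (0.1 mM final) and compounds for 10 min at room temperature. NKH477 (200nM) was then added for 30 min. cAMP was read by HTRF.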

[17] = target: D(2) dopamine receptor (Homo sapiens) (UniProt P14416); assay: Dopamine D2 receptor (DRD2) small molecule antagonists, cell-based qHTS assay (AID 1963595; active = well fitted inhibition curve with a large enough effect in the signal ratio in the repeat runs, with a control signal flat; the % refers to the signal ratio); conditions: HEK293-DRD2 cAMP HTRF antagonist mode; series mostly up to 92.4 µM
Summary of the method: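 DRD2-HEK293; 0.1 mM Ro20-1724; cpd 10 min RT; NKH477 200 nM + quinpirole 12 nM, 30 min RT; HTRF cAMP (cAMP-d2/anti-cAMP cryptate), 665/620 nm ratio after 1 h.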

[18] = p53 small molecule agonists, cell-based qHTS assay (AID 1963582; active = well fitted activation curve with a large enough effect in the signal ratio in the repeat runs, not every such curve was filed as active; the % refers to the signal ratio); conditions: HCT-116 p53RE-bla reporter, beta-lactamase FRET ratio, 16 h; series mostly up to 66 µM
Summary of the method: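 Fluorescence intensity read-out of a beta-lactamase reporter under a p53 response element. Cells were exposed to DMSO-dissolved compounds for 16 h at 37 C, then developed with FRET substrate for 2 h at RT.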

[19] = target: Beta-2 adrenergic receptor (Homo sapiens) (UniProt P07550); assay: Adrenergic beta2 receptor (ADRB2) small molecule agonists, cell-based qHTS assay (AID 1963593); conditions: CHO-ADRB2 cells, cAMP HTRF, 30 min; series mostly up to 92.4 µM;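 note: CHO cells stably overexpressing human ADRB2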
Summary of the method: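 CHO cells stably over-expressing ADRB2 were plated overnight at 37C, then dosed with compounds plus a stimulation mix containing 100uM IBMX and 25uM Ro-20-1724 for 0.5hr at room temperature. cAMP was measured by HTRF competition, 1hr.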

SMILES	Potency [1]	Potency [2]	Potency [3]	Potency [4]	Potency [5]	Potency [6]	Potency [7]	Potency [8]	Potency [9]	Potency [10]	Potency [11]	Potency [12]	Potency [13]	Potency [14]	Potency [15]	Potency [16]	Potency [17]	Potency [18]	Potency [19]
O=C(Cn1ccnc1[N+](=O)[O-])NCc1ccccc1	inactive	inactive	inactive	inactive	inactive	inactive	inactive	inactive	inactive	inactive	inactive	inactive	inactive	inactive	inactive	inactive	inactive	–	–
NC(=O)N[C@@H](CCC(=O)O)C(=O)O	inactive	inactive	inactive	inactive	inactive	inactive	–	inactive	8.18 µM (active)	inactive	inactive	inactive	inactive	–	inactive	inactive	–	–	–
CN(C)c1ccc2nc3ccc(=[N+](C)C)cc-3sc2c1	54.5 µM (active)	10.4 µM (active) and 15.4 µM (active) and 13.3 µM (active)	inactive	inactive	inactive	8.14 µM (active)	–	inactive	inactive	inactive	inactive	inactive	inactive	inactive	–	–	–	–	–
COCC(O)CO (stereo not drawn)	inactive	inactive	inactive	inactive	inactive	inactive	inactive	inactive	–	inactive	inactive	–	inactive	–	inactive	inactive	inactive	inactive	inactive
CC(=O)Nc1ccc(C)cc1	inactive	inactive	inactive	inactive	inactive	inactive	–	inactive	inactive	inactive	inactive	inactive	inactive	inactive	inactive	inactive	inactive	inactive	–
NC(=Nc1ccccc1)Nc1ccccc1	inactive	19.3 µM (active) and inactive	5.49 µM (active) and 15.1 µM (active)	21.4 µM (active) and 23.9 µM (active)	15.5 µM (active)	–	inactive	–	–	–	–	–	–	inactive	inactive	inactive	inactive	inactive	–
Cc1cccc(Cl)c1	inactive	inactive	inactive	inactive	inactive	inactive	inactive	inactive	–	inactive	inactive	inactive	inactive	inactive	inactive	inactive	–	inactive	–
Cn1sccc1=O	43.3 µM (active) and 13.7 µM (active)	13.7 µM (active) and 6.86 µM (active)	inactive	inactive	inactive	28.9 µM (active) and inactive	18.2 µM (active)	inactive	inactive	inactive	inactive	inactive	inactive	inactive	inactive	inactive	inactive	–	inactive
CCOCCOCC	inactive	inactive	inactive	inactive	inactive	–	inactive	inactive	inactive	inactive	inactive	inactive	inactive	inactive	–	inactive	inactive	inactive	inactive
CCOCCOC(=O)/C=C/c1ccc(OC)cc1	inactive	inactive	inactive	inactive	inactive	inactive	inactive	inactive	inactive	inactive	inactive	inactive	inactive	inactive	inactive	inactive	inactive	inactive	inactive

Reference: PubChem BioAssay (Tox21)
